GBA mod – Glucocerebrosidase. Potency, µM. 1.1% of 48,000 active. purified enzyme, resorufin glucoside fluorescence (screen aimed at inhibitors), 20 min. AID 360, 2006; in the data active means potency below about 15 µM; inconclusive means mostly about 16 µM to 33 µM;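 further: the screen sought inhibitors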
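Wild-type enzyme at 0.2 nM final in 50mM citric acid/KH2PO4, 10mM sodium taurocholate, 0.01% tween-20, pH 5.9, with resorufin beta-D-glucopyranoside at 30 uM final. Compounds titrated, 20 min at RT, red fluorescence read; AC50 from titration.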
TSHR agonist – qHTS Assay for Agonists of the Thyroid Stimulating Hormone Receptor; Thyrotropin receptor (Homo sapiens), P16473; HEK293-CNG-TSHR cells (CNG channel as cAMP sensor), membrane potential dye, cAMP; Potency, µM (top dose mostly 57.1 µM), inactives show top-dose activation, most hits filed as activators; 0.48% of 73,000 active; active means well fitted activation curve with a large enough effect in the main read-out, with a control signal flat, not every such curve was filed as active; inconclusive means small, poorly fitted or top-dose-only effect, or a change in a side signal; inactive means no such curve, though single readings can be large or run the other way; % of control where 0% means no effect;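 further: the control signal comes from parental cells without the receptor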
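cAMP rise detected as CNG-channel membrane depolarization by fluorescent dye (emission 590 nm), 30 min after compound, following 60 min dye loading containing 100 uM RO 20-1724 at room temperature. Cells: TSHR/CNG HEK 293, with parental CNG HEK 293 as control.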
ERK AVP inh – qHTS Assay for Inhibitors of the ERK Signaling Pathway using a Homogeneous Screening Assay | HEK293-V1b, vasopressin-stimulated pERK AlphaScreen | AID 995, 2007 | 0.99% of 72,000 active | Potency, µM (top dose mostly 57.5 µM), for inactives: top-dose activity, negative = inhibition, usual class: inhibitors; further: on the % scale 0 is the no-effect control and ±100 the full control effect; nearly all actives have a fitted effect of over 55% in size
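HEK293 cells stably expressing V1b receptor, seeded overnight in 1% FBS, were treated with compounds for 30 min at 37C, then stimulated 5 min with 25 nM vasopressin; phospho-ERK read by AlphaScreen SureFire after lysis.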
Casp7 inh – qHTS Assay for Allosteric/Competitive Inhibitors of Caspase-7; P55210; recombinant caspase-7, Ac-DEVD-AFC fluorescence rate; Potency, µM (series often up to 57.5 µM), without a hit: top-dose activity change, negative = inhibition, most hits filed as inhibitors; 0.02% of 75,000 active; active means well fitted inhibition curve with a large enough effect in the main read-out, with a control signal flat, not every such curve was filed as active; inconclusive means small, poorly fitted or top-dose-only effect, or a change in a side signal; further: % of control where 0% means no effect
Casp1 inh – qHTS Assay for Allosteric/Competitive Inhibitors of Caspase-1 | 0.03% of 75,000 active | Potency, µM (doses to about 57.5 µM), inactives show top-dose activity change, negative = inhibition, hits mostly inhibitors | AID 900, 2007 | Caspase-1 enzyme, Ac-WEHD-AFC fluorogenic rate;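 further: plate controls were vehicle for no effect and no substrate for full effect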
HEK293 cAMP cs – qHTS Assay for Agonists of the Thyroid Stimulating Hormone Receptor: Activators of Intracellular cAMP Concentrations in Parental HEK 293. AID 938, 2007. 2.5% of 73,000 active. parental HEK293 CNG cAMP sensor, membrane potential fluorescence. Potency, µM (titrated, usually from 57.1 µM), without a hit: top-dose activation, usual class: activators; further: % of control where 0% means no effect; nearly all actives have a fitted effect of over 55% in size
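Counterscreen for endogenous-receptor signalling: CNG-channel HEK 293 cells report cAMP rise by membrane depolarization. After 60 min dye equilibration with 100 uM RO 20-1724, compounds incubated 30 min before bottom-read fluorescence at 590 nm.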
An asterisk follows results filed as active; ? = inconclusive; / = not tested or not shown; [ ] = another dose, or the depositor's remark. This is a sample that favours compounds with a hit; in the whole collection about 4.5% have one here. Unless noted, the call rests on the fitted dose curve; in most records, active means well fitted curve in the direction sought with a large enough effect; inconclusive means small, poorly fitted or top-dose-only effect, or another doubt; inactive means no such curve, though single readings can be large; an effect the other way counts as inactive or inconclusive. Potency means the concentration at half of the fitted maximal effect.

SMILES	GBA mod	TSHR agonist	ERK AVP inh	Casp7 inh	Casp1 inh	HEK293 cAMP cs
CC(=O)Oc1ccc(/C=C\C(=O)C[C@@H]2O[C@@H](Oc3cc(OC(C)=O)c4c(c3)O[C@@H](c3ccc(OC(C)=O)cc3)CC4=O)[C@H](OC(C)=O)[C@H](OC(C)=O)[C@@H]2OC(C)=O)cc1	/	-5%	/	/	/	-5%
[C-]#[N+]/C(C#N)=C\c1cc(C(C)(C)C)c(O)c(C(C)(C)C)c1	/	?	?	-4%	2%	2.5µM*
Cn1c(=O)c2[nH]c(CCCCc3nc4c([nH]3)c(=O)n(C)c(=S)n4C)nc2n(C)c1=S	/	-1%[11.4 µM]	-6%[11.5 µM]	-2%[11.5 µM]	-1%[11.5 µM]	-19%[11.4 µM]
Cc1ccc2c(c1)cc(CN(Cc1cccs1)C(=O)c1ccco1)c1nnnn12	>77	?	?	-2%	-2%	16µM*
Cc1cc(NC(=O)c2cnn3c(C(F)F)cc(C4CC4)nc23)no1	/	9%	-9%	1%	1%	4%
CCOc1ccc2[nH]c(=O)c(CN(Cc3ccco3)C(CC)c3nnnn3Cc3ccccc3)cc2c1 (stereo not given)	?	/	-7%	-13%	-13%	7%
CN(C)c1ncc2ncc(=O)n(CCc3ccccc3)c2n1	/	?	?	?	/	13µM*
O=C(O)CSc1nnc(-c2ccccc2O)n1Cc1ccccc1	>77	1%	-6%	-3%	-1%	-6%
COc1ccc(Nc2nc(N)nc(CSc3n[nH]c(-c4ccccc4)n3)n2)cc1	?	-3%	1%	-6%	-3%	-9%
O=C(c1ccccc1Cl)N1CCN(c2ccccn2)CC1	>77	-8%	-5%	-3%	0%	3%
CC1=C2[C@@H]([C@H](C)CC[C@H]2/C=C(\C)C(=O)O)[C@H](O)C1	/	-5%	17%	1%	2%	-12%
CCc1ccc(CNc2ccc(N3CCN(C(C)=O)CC3)cc2)cc1	12*	/	?	1%	0%	-1%
CN(C)c1ccc(/C=C2/C(=O)Nc3ccccc32)cc1	/	?	16µM*	-1%	3%	-35%
CC(=O)OCCNc1cc(N2CCN(C)CC2)c2noc3c2c1C(=O)c1ccccc1-3	/	-35%	16µM*	-26%	?	-15%
CCN1C(=O)[C@H]2[C@H]3[C@H](O)[C@H](O)C/C(=N/OC/C=C(\C)CCC=C(C)C)[C@H]3CC[C@@H]2C1=O	/	10%[11.4 µM]	15%[11.5 µM]	1%[11.5 µM]	-10%[11.5 µM]	7%[11.4 µM]
NC(=O)CSc1cn(CCNC(=O)c2cccs2)c2ccccc12	/	32µM*	/	3%	-3%	8%
Cc1nc(N2CCOCC2)c2nc(-c3ccccc3)n(CCN3CCOCC3)c2n1	/	-1%	-8%	-2%	-1%	9%
CCc1c(C(=O)Nc2nnc(C3CC3)s2)csc1C	1.5*	-3%	-6%	0%	1%	22%
O=C(CSc1nnc(-c2ccc(Br)o2)n1Cc1ccccc1)c1ccccc1F	>77	?	?	-8%	-9%	20µM*
N=C(N)SCCc1ccccn1	/	2%[11.4 µM]	13%[11.5 µM]	-4%[11.5 µM]	-2%[11.5 µM]	3%[11.4 µM]
O=C1CC(N2CCN(C3CCc4ccccc4C3)CC2)C(=O)N1c1ccccc1 (stereo not given)	/	?	-12%	2%	-1%	25µM*
COc1ccc(NC(=O)/C=C\c2ccc(Cl)cc2)cc1	/	?	?	-1%	-2%	?
COc1ccc(O[C@H]2C=C[C@@H](c3ccccc3)O[C@H]2COC(=O)NCc2cccc3ccccc23)cc1	/	-3%[11.4 µM]	6%[11.5 µM]	1%[11.5 µM]	2%[11.5 µM]	0%[11.4 µM]
CN1CCN(c2ccnc(-c3ccccc3C(F)(F)F)n2)CC1	/	?	18%	1%	1%	32µM*
Cn1c(=O)c(-c2ccc(F)cc2)nc2cncnc21	/	-2%	-15%	-17%	-14%	9%
SMILES	GBA mod	TSHR agonist	ERK AVP inh	Casp7 inh	Casp1 inh	HEK293 cAMP cs
COc1ccc(CNc2oc(-c3ccccc3)nc2C#N)cc1	/	27%	32µM*	-3%	-6%	20%
Cc1cc(C)cc(C(=N)c2ccccc2Cc2cccc3ccccc23)c1	/	4%[11.4 µM]	15%[11.5 µM]	-4%[11.5 µM]	-1%[11.5 µM]	2%[11.4 µM]
Fc1ccc(-c2nnc3sc(C4COc5ccccc5O4)nn23)cc1 (stereo not given)	>77	?	?	-1%	-4%	25µM*
CCOc1ccc(C(=O)Nc2ccc3c(c2)OCCO3)cc1OC	>77	9%	-10%	-13%	?	2%
Cc1ccc(Cl)cc1NC(=O)CC(O)(C(F)(F)F)C(F)(F)F	/	?	-2%	1%	-1%	6.3µM*
Cc1ccc(-c2nn(-c3ccccc3)cc2C2SCC(=O)N2Cc2ccccc2)o1 (stereo not given)	/	25µM*	-3%	-3%	-5%	13%
COc1ccccc1-c1nccc(N2CCN(C)CC2)n1	/	26%	7%	1%	3%	28%
c1ccc(CN(Cc2ccco2)C(c2ccncc2)c2nnnn2C2CCCC2)cc1 (stereo not given)	/	?	-12%	-1%[0.00368 µM]	?	10µM*
CC(=O)c1sc2nc(-c3cccs3)cc(C(F)(F)F)c2c1N	14*	-1%	31%	?	?	1%
COc1cccc(NS(=O)(=O)c2ccc(Br)s2)c1	14*	16%	11%	-3%	-1%	-4%
O=C(c1ccccc1C(=O)N1CCN(c2ccccc2F)CC1)N1CCN(c2ccccc2F)CC1	/	?	-24%	-5%	-1%	16µM*
COc1ccccc1N1CCN(c2ncnc3c2oc2ccccc23)CC1	>77	/	55%	0%	-1%	22%
O=C(O)CSc1n[nH]c(=O)[nH]c1=O	/	1%[11.4 µM]	-3%[11.5 µM]	1%[11.5 µM]	0%[11.5 µM]	5%[11.4 µM]
Cc1ccc2oc(=O)n(CCCOc3ccccc3)c2c1	>77	?	11%	2%	-5%	?
Cc1cc(N2CCN(C)CC2)nc2ccc(NC(=O)CCC(=O)NCCC3=CCCCC3)cc12	?	-5%	-16%	0%	-3%	0%

Source: PubChem
